{"source": "the supplement of paper PMC8728848", "binders": {"B1": {"name": "PX9937J-pdi-523-26-523 (Parabacteroides distasonis) (protein)", "chain": "EPVSSISDANYWKSPDLFKAFNIGLHGLLRSQSSYNIFVLGEPRSDIYGDQPFGGEATQGVERFSYNTINAEFTGISNFANFYTTLNQINLMIRRTNETDLLGEAEKNYYLGQAYGLRAYIYFHLLRSWGDVIITTEPTLGSELDISHLDKAASPASEVMDLIKKDIDASEKAFGGDYSYKQGKCYWSKPATLMLKGEVYLWSGRQMGGGTGDYTVAKTALQDLQQNGNLKLQEKFTDVFSFNNKENSEMIFALHSGKEDDFMMWRDYNWRNNMVPQREYMAGYCDETGTPFLEIPGYNLQGLMRYQVKKDHYLKSFREGDTRLKGTLKAVYKKHEDGTLEYIAPIQYKFQGTTLEGSNERSWYDDYPIYRYADALLLLAEAKALLGEDPSTEINAVRERAYGSEYFNAHKNEVAYPNDKGSFYNDNPFEAGDENVMEAILKERLREFFFEGKRWYDLRRFGKDYVLKYTTAQESRLLWPINEGALTNNPALKQTPGY"}}, "test_in_all_cases": "glycan array binding signal (z-score within array); higher = stronger binding", "conditions_in_all_cases": "glycan notation: IUPAC condensed, linker removed", "key": {"[1]": {"target": "Fuc(a1-2)Gal(b1-3)GlcNAc(b1-3)[Fuc(a1-2)Gal(b1-3)GlcNAc(b1-6)]GalNAc", "procedure,_shortened": "(§1)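 Glycan array data came from 3228 arrays in the Consortium for Functional Glycomics database, and only arrays with an available protein sequence were kept. Glycan names were put into IUPAC-condensed notation, and columns mapping to the same glycan were averaged. The binding signal is a within-array Z-score, averaged across arrays of one protein sequence run at different concentrations or buffers and across linkers. A negative Z-score can be read as non-binding.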"}, "[2]": {"target": "Fuc(a1-2)Gal(b1-4)Glc6S", "procedure,_shortened": "as §1"}, "[3]": {"target": "Fuc(a1-2)Gal(b1-4)GlcNAc(b1-2)Man(a1-3)[Fuc(a1-2)Gal(b1-4)GlcNAc(b1-2)Man(a1-6)]Man(b1-4)GlcNAc(b1-4)[Fuc(a1-6)]GlcNAc", "procedure,_shortened": "as §1"}, "[4]": {"target": "Fuc(a1-2)[Gal(a1-3)]Gal(b1-3)GalNAc", "procedure,_shortened": "as §1"}, "[5]": {"target": "Fuc(a1-2)[Gal(a1-3)]Gal(b1-4)GlcNAc(b1-3)[Fuc(a1-2)[Gal(a1-3)]Gal(b1-4)GlcNAc(b1-6)]GalNAc", "procedure,_shortened": "as §1"}, "[6]": {"target": "Fuc(a1-2)[GalNAc(a1-3)]Gal(b1-4)GlcNAc(b1-3)Gal(b1-4)GlcNAc(b1-3)Gal(b1-4)GlcNAc", "procedure,_shortened": "as §1"}, "[7]": {"target": "Fuc(a1-3)[Gal(b1-4)]Glc6S", "procedure,_shortened": "as §1"}, "[8]": {"target": "Fuc(a1-3)[Gal(b1-4)]GlcNAc(b1-6)GalNAc", "procedure,_shortened": "as §1"}, "[9]": {"target": "Fuc(a1-3)[Gal(b1-4)]GlcNAc6S", "procedure,_shortened": "as §1"}, "[10]": {"target": "Gal(a1-2)Gal", "procedure,_shortened": "as §1"}, "[11]": {"target": "Gal(a1-4)Gal(b1-4)Glc", "procedure,_shortened": "as §1"}, "[12]": {"target": "Gal(a1-4)Gal(b1-4)GlcNAc(b1-2)Man(a1-3)[Gal(a1-4)Gal(b1-4)GlcNAc(b1-2)Man(a1-6)]Man(b1-4)GlcNAc(b1-4)GlcNAc", "procedure,_shortened": "as §1"}, "[13]": {"target": "Gal(b1-3)GlcNAc(b1-2)Man(a1-3)[Gal(b1-3)GlcNAc(b1-2)Man(a1-6)]Man(b1-4)GlcNAc(b1-4)GlcNAc", "procedure,_shortened": "as §1"}, "[14]": {"target": "Gal(b1-3)GlcNAc(b1-3)Gal(b1-4)GlcNAc(b1-2)Man(a1-3)[Gal(b1-3)GlcNAc(b1-3)Gal(b1-4)GlcNAc(b1-2)Man(a1-6)]Man(b1-4)GlcNAc(b1-4)GlcNAc", "procedure,_shortened": "as §1"}, "[15]": {"target": "Gal(b1-3)GlcNAc(b1-3)Gal(b1-4)GlcNAc(b1-6)[Gal(b1-3)GlcNAc(b1-3)]Gal(b1-4)Glc", "procedure,_shortened": "as §1"}, "[16]": {"target": "Gal(b1-3)GlcNAc(b1-3)Gal(b1-4)[Fuc(a1-3)]GlcNAc(b1-6)[Gal(b1-3)GlcNAc(b1-3)]Gal(b1-4)Glc", "procedure,_shortened": "as §1"}, "[17]": {"target": "Gal(b1-3)GlcNAc(b1-3)GalNAc", "procedure,_shortened": "as §1"}, "[18]": {"target": "Gal(b1-3)GlcNAc(b1-6)Gal(b1-4)GlcNAc", "procedure,_shortened": "as §1"}, "[19]": {"target": "Gal(b1-3)[Fuc(a1-4)]GlcNAc(b1-3)Gal(b1-4)[Fuc(a1-3)]GlcNAc", "procedure,_shortened": "as §1"}, "[20]": {"target": "Gal(b1-4)GlcNAc", "procedure,_shortened": "as §1"}, "[21]": {"target": "Gal(b1-4)GlcNAc(b1-3)Gal(b1-4)GlcNAc", "procedure,_shortened": "as §1"}, "[22]": {"target": "Gal(b1-4)GlcNAc(b1-3)Gal(b1-4)GlcNAc(b1-2)[Gal(b1-4)GlcNAc(b1-3)Gal(b1-4)GlcNAc(b1-6)]Man(a1-6)[Gal(b1-4)GlcNAc(b1-3)Gal(b1-4)GlcNAc(b1-2)Man(a1-3)]Man(b1-4)GlcNAc(b1-4)GlcNAc", "procedure,_shortened": "as §1"}, "[23]": {"target": "Gal(b1-4)GlcNAc(b1-3)Gal(b1-4)GlcNAc(b1-3)Gal(b1-4)GlcNAc(b1-3)Gal(b1-4)GlcNAc(b1-2)Man(a1-3)[Gal(b1-4)GlcNAc(b1-3)Gal(b1-4)GlcNAc(b1-3)Gal(b1-4)GlcNAc(b1-3)Gal(b1-4)GlcNAc(b1-2)Man(a1-6)]Man(b1-4)GlcNAc(b1-4)[Fuc(a1-6)]GlcNAc", "procedure,_shortened": "as §1"}, "[24]": {"target": "Gal(b1-4)GlcNAc(b1-3)Gal(b1-4)GlcNAc(b1-3)Gal(b1-4)GlcNAc(b1-3)Gal(b1-4)GlcNAc(b1-3)Gal(b1-4)GlcNAc(b1-3)Gal(b1-4)GlcNAc(b1-2)Man(a1-3)[Gal(b1-4)GlcNAc(b1-3)Gal(b1-4)GlcNAc(b1-3)Gal(b1-4)GlcNAc(b1-3)Gal(b1-4)GlcNAc(b1-3)Gal(b1-4)GlcNAc(b1-3)Gal(b1-4)GlcNAc(b1-2)Man(a1-6)]Man(b1-4)GlcNAc(b1-4)GlcNAc", "procedure,_shortened": "as §1"}, "[25]": {"target": "Gal(b1-4)GlcNAc(b1-3)Gal(b1-4)GlcNAc(b1-3)GalNAc", "procedure,_shortened": "as §1"}, "[26]": {"target": "Gal(b1-4)GlcNAc(b1-3)GalNAc", "procedure,_shortened": "as §1"}, "[27]": {"target": "Gal(b1-4)GlcNAc(b1-3)[Gal(b1-4)GlcNAc(b1-6)]Gal(b1-4)GlcNAc", "procedure,_shortened": "as §1"}, "[28]": {"target": "Gal(b1-4)GlcNAc(b1-6)[Gal(b1-4)GlcNAc(b1-3)]GalNAc", "procedure,_shortened": "as §1"}}, "note": "The sample as a whole holds a higher share of the strongest signals than the screen did.", "data": [{"binder": "B1", "values": [{"measurement": "glycan array binding signal (z-score)", "setting": "[1]", "result": -0.127}, {"measurement": "glycan array binding signal (z-score)", "setting": "[2]", "result": -0.759}, {"measurement": "glycan array binding signal (z-score)", "setting": "[3]", "result": 0.953}, {"measurement": "glycan array binding signal (z-score)", "setting": "[4]", "result": -0.16}, {"measurement": "glycan array binding signal (z-score)", "setting": "[5]", "result": -0.426}, {"measurement": "glycan array binding signal (z-score)", "setting": "[6]", "result": -0.377}, {"measurement": "glycan array binding signal (z-score)", "setting": "[7]", "result": -0.103}, {"measurement": "glycan array binding signal (z-score)", "setting": "[8]", "result": -0.093}, {"measurement": "glycan array binding signal (z-score)", "setting": "[9]", "result": 5.71}, {"measurement": "glycan array binding signal (z-score)", "setting": "[10]", "result": -0.363}, {"measurement": "glycan array binding signal (z-score)", "setting": "[11]", "result": 0.596}, {"measurement": "glycan array binding signal (z-score)", "setting": "[12]", "result": 2.9}, {"measurement": "glycan array binding signal (z-score)", "setting": "[13]", "result": -0.12}, {"measurement": "glycan array binding signal (z-score)", "setting": "[14]", "result": 3.05}, {"measurement": "glycan array binding signal (z-score)", "setting": "[15]", "result": 0.461}, {"measurement": "glycan array binding signal (z-score)", "setting": "[16]", "result": -0.698}, {"measurement": "glycan array binding signal (z-score)", "setting": "[17]", "result": -0.708}, {"measurement": "glycan array binding signal (z-score)", "setting": "[18]", "result": -0.374}, {"measurement": "glycan array binding signal (z-score)", "setting": "[19]", "result": -0.34}, {"measurement": "glycan array binding signal (z-score)", "setting": "[20]", "result": 0.078}, {"measurement": "glycan array binding signal (z-score)", "setting": "[21]", "result": -0.225}, {"measurement": "glycan array binding signal (z-score)", "setting": "[22]", "result": 10.4}, {"measurement": "glycan array binding signal (z-score)", "setting": "[23]", "result": 0.026}, {"measurement": "glycan array binding signal (z-score)", "setting": "[24]", "result": 8.6}, {"measurement": "glycan array binding signal (z-score)", "setting": "[25]", "result": 6.57}, {"measurement": "glycan array binding signal (z-score)", "setting": "[26]", "result": -0.086}, {"measurement": "glycan array binding signal (z-score)", "setting": "[27]", "result": -0.21}, {"measurement": "glycan array binding signal (z-score)", "setting": "[28]", "result": -0.149}]}]}
